Among the data in PubChem BioAssay (NCATS) are outcome and Potency values, retold here.

In experiment [1] the target is Mitogen-activated protein kinase 10 (Mus musculus) (UniProt Q61831). The experiment can be described thus: JNK3 AlphaScreen Assay (AID 530; active means well fitted curve in either direction with a large enough effect, not every such curve was filed as active;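 further: kinase came from lysate of stimulated human HepG2 cells; signal reports phosphorylation of biotinylated GST-cJun 1-79 at Ser73 with 10 µM ATP; series mostly up to about 57 µM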). The gist of the method: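 qHTS format: compounds tested as titrations against IL-1beta/TNF-alpha-activated HepG2 lysate JNK3 with biotin-GST-cJun substrate and 10 uM ATP at room temperature. Loss of anti-phospho-cJun AlphaScreen signal indicates inhibition.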
A general note: Bead proximity is the source of the signal in Alpha formats.

Experiment [2] deals with Cytochrome P450 3A4 (Homo sapiens) (UniProt P08684). Nature of the experiment: qHTS Assay for Inhibitors and Substrates of Cytochrome P450 3A4 (AID 884). Further: series mostly up to about 57 µM; nearly all actives have a fitted effect of over 50% in size. The gist of the method: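 20 nM human CYP3A4 with 25 uM Luciferin-PPXE (at KM) in 200 mM KPO4, preincubated 10 min with compound; NADPH regeneration started a 60 min RT reaction. Luciferin detected by luminescence, normalized to 57 uM ketoconazole as full inhibition.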
For orientation: In qHTS, concentration-response curves come from the screen itself.

The target of experiment [3] is Calcium and integrin-binding protein 1 (Homo sapiens) (UniProt Q99828). The experiment can be described thus: Primary qHTS for Identification of Calcium Integrin Binding Protein 1 (CIB1) Competitor (AID 1508620). Further: top concentration of the series differs between compounds. The gist of the method: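 Fluorescence polarization competition: GST-tagged CIB1 (1 uM final) preincubated with compound 15 min at room temperature, then FITC-labelled alphaIIb peptide (100 nM final) added. After 15 min at room temperature, polarization read at Ex 480/Em 540.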

In experiment [4] the target is Glutathione peroxidase 1 (Homo sapiens) (UniProt P07203). Nature of the experiment: Primary qHTS Assay for Inhibitors of Recombinant Selenoprotein Glutathione Peroxidase 1 (GPX1) (AID 1845191). Further: nearly all actives have a fitted effect of over 65% in size. The gist of the method:
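GR-coupled assay: compounds preincubated 30 min at room temperature with GPX1, then reaction started with CHP; final 10 nM GPX1, 1 mM GSH, 0.5 mM CHP, 0.5 mM NADPH, 100 nM GR, 0.01% BSA, pH 7.5 Tris buffer. NADPH fluorescence (340/450 nm) read at 0 and 15 min.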

In experiment [5] the target is Rap guanine nucleotide exchange factor 3 (Homo sapiens) (UniProt O95398). Nature of the experiment: Confirmatory qHTS for agonist of cAMP-regulated guanine nucleotide exchange factor 3 (EPAC1) (AID 1645881).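 Further: EPAC1 catalysed release of BODIPY-GDP from Rap1B seen as fluorescence loss; nearly all actives have a fitted effect of over 75% in size.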
Experiment [6] deals with Rap guanine nucleotide exchange factor 4 (Homo sapiens) (UniProt Q8WZA2). Nature of the experiment: Confirmatory qHTS for agonist of cAMP-regulated guanine nucleotide exchange factor 4 (EPAC2) (AID 1645884).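 Further: nucleotide exchange releases bodipy-GDP from Rap1 and this lowers its fluorescence; nearly all actives have a fitted effect of over 65% in size.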
Experiment [7] has the same target. Nature of the experiment: Confirmatory qHTS for antagonist of cAMP-regulated guanine nucleotide exchange factor 4 (EPAC2) (AID 1645885). Further: potency means the concentration at half of the fitted maximal effect; nearly all actives have a fitted effect of over 25% in size.
Experiment [8] addresses Rap guanine nucleotide exchange factor 3 (Homo sapiens) (UniProt O95398). Nature of the experiment: Counterscreen qHTS for antagonist of cAMP-regulated guanine nucleotide exchange factor 3 (EPAC1) (AID 1645888).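 Further: fluorescence loss as bound BODIPY-GDP is released from Rap1B.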 In short, it runs like this:
(§1)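 Rap1B–BODIPY-GDP (250 nM) with 50 uM GDP; compounds pin-transferred to 9.74 nM–152 uM final (activator) or from 7.32 nM upwards (inhibitor). Fluorescence Ex/Em 480/540 nm read at 5 and 30 min, then after adding cAMP or buffer, at room temperature.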
(Counterscreens check selectivity or assay interference.)

For experiment [9] the target is unchanged. The experiment can be described thus: Counterscreen qHTS for agonist of cAMP-regulated guanine nucleotide exchange factor 3 (EPAC1) (AID 1645889). Further: nearly all actives have a fitted effect of over 40% in size. In short, it runs like this: as §1

Results filed as inconclusive are left out. Where a call stands in place of a potency, no number is given. Activity calls are given as the source filed them. Unless noted, the call rests on the fitted dose curve; in most records, active means well fitted curve in the direction sought with a large enough effect; inconclusive means small, poorly fitted or top-dose-only effect, or another doubt; inactive means no such curve, though single readings can be large; an effect the other way counts as inactive or inconclusive.

Sequence of Cytochrome P450 3A4 (Homo sapiens) (P08684 whole entry, looked up): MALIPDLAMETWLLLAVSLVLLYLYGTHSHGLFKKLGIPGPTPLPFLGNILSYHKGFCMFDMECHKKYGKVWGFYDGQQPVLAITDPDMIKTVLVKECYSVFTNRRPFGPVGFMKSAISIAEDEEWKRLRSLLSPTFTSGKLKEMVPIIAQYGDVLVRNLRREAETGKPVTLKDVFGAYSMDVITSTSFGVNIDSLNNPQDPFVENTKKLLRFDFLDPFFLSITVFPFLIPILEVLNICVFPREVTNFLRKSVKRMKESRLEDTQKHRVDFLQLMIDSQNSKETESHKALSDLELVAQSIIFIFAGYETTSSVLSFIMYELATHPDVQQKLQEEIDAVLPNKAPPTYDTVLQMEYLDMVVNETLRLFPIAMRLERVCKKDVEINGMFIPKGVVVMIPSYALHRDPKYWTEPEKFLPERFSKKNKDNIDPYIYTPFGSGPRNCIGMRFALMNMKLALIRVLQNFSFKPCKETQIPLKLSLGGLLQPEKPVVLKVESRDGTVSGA
Sequence of Calcium and integrin-binding protein 1 (Homo sapiens) (Q99828 whole entry, looked up): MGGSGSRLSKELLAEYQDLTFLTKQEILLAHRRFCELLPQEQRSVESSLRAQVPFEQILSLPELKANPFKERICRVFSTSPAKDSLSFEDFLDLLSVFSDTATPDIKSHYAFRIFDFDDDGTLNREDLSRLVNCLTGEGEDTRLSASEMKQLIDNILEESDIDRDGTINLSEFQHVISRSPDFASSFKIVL
Sequence of Glutathione peroxidase 1 (Homo sapiens) (P07203 whole entry, looked up): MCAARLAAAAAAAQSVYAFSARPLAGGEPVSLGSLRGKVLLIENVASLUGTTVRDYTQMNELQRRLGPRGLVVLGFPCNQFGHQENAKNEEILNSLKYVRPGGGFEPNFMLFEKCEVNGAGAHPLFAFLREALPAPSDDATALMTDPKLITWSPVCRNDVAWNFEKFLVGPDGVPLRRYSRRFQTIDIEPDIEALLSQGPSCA
Sequence of Rap guanine nucleotide exchange factor 4 (Homo sapiens) (Q8WZA2 whole entry, looked up): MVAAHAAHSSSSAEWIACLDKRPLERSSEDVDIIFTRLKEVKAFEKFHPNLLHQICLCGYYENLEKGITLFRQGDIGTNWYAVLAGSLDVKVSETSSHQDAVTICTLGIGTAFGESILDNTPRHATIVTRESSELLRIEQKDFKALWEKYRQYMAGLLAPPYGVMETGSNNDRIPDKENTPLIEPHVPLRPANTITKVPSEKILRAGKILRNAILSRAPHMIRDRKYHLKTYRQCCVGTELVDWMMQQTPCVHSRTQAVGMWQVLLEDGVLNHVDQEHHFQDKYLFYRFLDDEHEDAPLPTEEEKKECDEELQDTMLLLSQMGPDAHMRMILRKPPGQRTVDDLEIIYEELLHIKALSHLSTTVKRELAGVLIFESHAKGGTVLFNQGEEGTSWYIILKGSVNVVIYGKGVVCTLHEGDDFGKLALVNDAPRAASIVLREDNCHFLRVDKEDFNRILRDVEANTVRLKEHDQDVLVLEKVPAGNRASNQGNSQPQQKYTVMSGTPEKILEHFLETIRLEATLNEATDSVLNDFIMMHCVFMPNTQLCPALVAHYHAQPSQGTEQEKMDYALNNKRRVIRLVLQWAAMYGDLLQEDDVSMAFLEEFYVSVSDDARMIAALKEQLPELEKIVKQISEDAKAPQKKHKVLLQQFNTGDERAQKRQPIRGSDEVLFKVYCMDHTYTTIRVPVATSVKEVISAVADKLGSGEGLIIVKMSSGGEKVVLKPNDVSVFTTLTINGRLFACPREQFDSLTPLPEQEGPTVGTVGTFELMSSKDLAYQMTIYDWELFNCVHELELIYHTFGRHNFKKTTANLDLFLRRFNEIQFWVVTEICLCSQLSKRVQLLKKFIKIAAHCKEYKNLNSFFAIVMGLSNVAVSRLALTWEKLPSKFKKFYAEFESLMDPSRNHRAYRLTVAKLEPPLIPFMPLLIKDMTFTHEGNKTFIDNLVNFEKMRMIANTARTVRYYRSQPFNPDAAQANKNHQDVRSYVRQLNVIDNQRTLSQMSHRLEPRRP
Sequence of Rap guanine nucleotide exchange factor 3 (Homo sapiens) (O95398 whole entry, looked up): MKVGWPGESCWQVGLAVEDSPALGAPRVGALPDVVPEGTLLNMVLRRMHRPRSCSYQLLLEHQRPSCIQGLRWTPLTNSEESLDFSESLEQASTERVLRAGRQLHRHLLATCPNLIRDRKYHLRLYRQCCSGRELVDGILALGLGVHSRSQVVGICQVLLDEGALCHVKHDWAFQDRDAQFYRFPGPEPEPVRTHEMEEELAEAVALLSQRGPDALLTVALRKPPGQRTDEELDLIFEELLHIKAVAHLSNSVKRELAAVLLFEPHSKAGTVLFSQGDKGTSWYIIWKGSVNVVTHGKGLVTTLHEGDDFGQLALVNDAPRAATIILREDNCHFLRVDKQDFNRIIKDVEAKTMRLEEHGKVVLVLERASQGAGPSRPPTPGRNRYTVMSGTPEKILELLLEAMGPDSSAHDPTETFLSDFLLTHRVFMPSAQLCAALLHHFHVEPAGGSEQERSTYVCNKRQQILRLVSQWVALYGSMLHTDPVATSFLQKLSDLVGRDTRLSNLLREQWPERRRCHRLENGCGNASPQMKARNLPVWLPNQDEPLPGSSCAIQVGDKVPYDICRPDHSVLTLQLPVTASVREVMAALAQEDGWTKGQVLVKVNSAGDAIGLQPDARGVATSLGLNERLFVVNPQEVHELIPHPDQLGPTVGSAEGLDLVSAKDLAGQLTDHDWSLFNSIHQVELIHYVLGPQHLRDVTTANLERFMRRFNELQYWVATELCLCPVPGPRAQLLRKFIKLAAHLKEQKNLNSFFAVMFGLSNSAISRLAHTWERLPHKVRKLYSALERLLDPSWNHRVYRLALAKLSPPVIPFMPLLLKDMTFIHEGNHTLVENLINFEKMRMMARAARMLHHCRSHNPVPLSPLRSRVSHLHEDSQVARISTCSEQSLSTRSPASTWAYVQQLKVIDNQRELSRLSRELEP

With `CCCn1c(C)nc2c(NCCCN3CCCCC3C)nc(C)nc21` (stereo not drawn), the outcome in experiment [1] was inactive. Also, the Potency entry in experiment [2] and in [3] was “inactive” throughout.
Consider `CN(C(=O)c1cn2c(-c3ccc(C(F)(F)F)cc3)cnc2cn1)c1ccc(C#N)cc1`, for which the Potency entry in [3] and in experiment [4] was “inactive” each time.
On to `CC(=O)Nc1sc2c(c1-c1ccc(N3CCN(C)CC3)cc1)CCNC2`, for which the Potency result in experiment [3] and in [4] was “inactive” in each case.
As for `CCN(CC)CCCn1c(-c2ccccc2)nc2c(N3CCOCC3)nc(C)nc21`, the result in experiment [1] was inactive. Further, the Potency entry in experiment [2] and in experiment [3] was “inactive” in each case.
On to `Cc1ccc(NS(=O)(=O)c2ccc3c(c2)CCC(=O)N3)cc1C`, for which the Potency entry in experiment [3] and in experiment [4] was “inactive” in each case.
For `Nc1ccc(-c2ccnc(NCCCNC(=O)c3c(Cl)cccc3Cl)n2)cc1`, the Potency result in experiment [3] and in experiment [4] was “inactive” throughout.
In the case of `CCCn1c(C)nc2c(NCCCCN3CCCC3)nc(C)nc21`, the outcome in experiment [1] was inactive. The Potency entry in experiment [2] and in [3] was “inactive” in each case.
For the compound `CCC(=O)NC(c1ccco1)c1cc(Cl)c2ccccc2c1O` (stereo not drawn), in experiment [3], the Potency result is “inactive”. Also, the compound was classed as inactive in experiment [5], in experiment [6], in [8] and in experiment [9]. In addition, the Potency in experiment [7] is 53.6 µM (active).
